# Assay outcomes: PubChem BioAssay, several laboratories
# Only some compounds are listed: those with a hit (about 1.4% of all), similar ones and a draw of the others.
# LANA-H2B inh: blockers of LANA interaction with H2A/H2B – biochemical, FP readout, HTS, primary screen; Protein LANA1 (Human herpesvirus 8 type P (isolate GK18)), Q9QR71; inhibition, % (concentration not given with the values); 320,000 tested, 0.6% active; cell-free LANA-H2A/H2B peptide, fluorescence polarization; AID 2629, 2010; in the data active = inhibition mostly above about 10%, no sharp cut-off; inactive = mostly below about 6.7%
# A3A deaminase: APOBEC3A ssDNA deaminase inhibitors, primary screen, selectivity assay for APOBEC3G inhibitor project, biochemical, FAM/TAMRA oligo cleavage fluorescence; DNA dC->dU-editing enzyme APOBEC-3A (Homo sapiens), P31941; recombinant A3A, FAM/TAMRA ssDNA deamination fluorescence; inhibition, % at 20 µM; 330,000 tested, 0.41% active; AID 493011, 2011;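 active = at least 40% inhibition at 20 µM here, with at most 30% in a related deaminase screen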;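 note: plate controls were A3A with DMSO for no effect and wells lacking A3A enzyme for full effect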
# HDAC3 inhib: HDAC3 deacetylase inhibitors, primary screen, biochemical, fluorescence, cell-free homogeneous. Histone deacetylase 3 (Homo sapiens), O15379. recombinant HDAC3, fluorogenic peptide/trypsin coupled. inhibition, % at 8.3 µM. 320,000 tested, 0.15% active; in the data active = inhibition above about 26%, passing the limit was not always enough
# A3G deaminase: APOBEC3G DNA deaminase inhibitors, primary screen, biochemical, fluorescence, single-stranded DNA substrate, uHTS; DNA dC->dU-editing enzyme APOBEC-3G (Homo sapiens), Q9HC16; 330,000 tested, 0.28% active; recombinant A3G, ssDNA deamination FAM/TAMRA fluorescence; inhibition, % at 20 µM;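 active = inhibition of at least 40% at 20 µM, with no more than 30% in the related APOBEC3A deaminase screen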;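 note: plate controls were DMSO wells with A3G for no effect and wells lacking A3G enzyme for full effect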
# Active calls of the source: *; / = no result given.
SMILES,LANA-H2B inh,A3A deaminase,HDAC3 inhib,A3G deaminase
CC(C)(C)C(=O)Nc1cccc(OC(F)(F)C(F)Cl)c1 (stereo not given),32*,0,5,-12
COc1ccc(C(=O)OCN2C(=O)c3ccccc3C2=O)cc1,3,6,-8,10
O=C(COC(=O)c1ccc(O)cc1O)c1ccc2c(c1)OCO2,56*,4,5,-4
Cc1cccc(NC(=O)CSc2ccc3nnc(-c4cccnc4)n3n2)c1,13*,0,0,2
C#CCOc1ccc(CNC[C@H]2O[C@@H](n3cnc4c(N)ncnc43)[C@H](O)[C@@H]2O)cc1,-3,2,9,1
CCCCN(C(=O)C1CCCO1)c1c(N)n(CCC)c(=O)[nH]c1=O (stereo not given),-2,-2,1,-4
COc1ccc(C(=O)COC(=O)[C@@H](NS(=O)(=O)c2ccccc2)C(C)C)cc1,-4,-3,1,-5
NNC(=O)CCc1nc2ccc(O)cc2[nH]1,13*,-4,-1,-10
C=CCn1c(SCC(=O)c2c(N)n(C)c(=O)n(C)c2=O)nc2sc(C)c(C)c2c1=O,111*,2,-8,-4
Cn1cccc1C(=O)NCC(c1ccco1)N1CCCCC1 (stereo not given),-3,-3,-4,-5
CCCc1cc(=O)[nH]c(SCC(=O)N2CCc3cc(OC)c(OC)cc3C2)n1,0,1,-4,-7
Cc1ccc(-c2cc([C@H]3[C@@H]4C=CCC[C@@]4(C)C(=O)N3Cc3ccccc3)ccc2F)cc1,-5,-2,10,-2
Cc1cc(NC(=O)C(C)SCC(=O)N(C)Cc2c(F)cccc2Cl)no1 (stereo not given),-4,2,0,-5
COc1ccc(C(=O)Nc2cnn(Cc3c(F)cccc3Cl)c2)cc1OC,-3,1,12,-2
CCN1CCN(C(c2ccccc2)c2nnnn2CCc2ccc(OC)c(OC)c2)CC1 (stereo not given),15*,-3,-6,-1
CC(C)(C)NC(=O)CSc1nc2ccc(NC(=O)CSc3nnnn3Cc3ccccc3)cc2s1,4,-6,-2,-11
CCCCn1c(=O)[nH]c2nc3cc(N)ccc3nc2c1=O,85*,/,5,/
CCOc1cc(C(=S)N2CCCC2)ccc1OCc1ccccc1,9.2*,-5,3,-1
CCOC(=O)CSc1n[nH]c(NC(=O)c2cccc(C)c2)n1,0,0,90*,-2
O=C(Oc1ccc(-c2nnco2)cc1)c1ccco1,0,3,63*,11
OC(CCCCN1CCCCC1)c1ccccc1 (stereo not given),-4,0,0,-2
O=C(/C=C/c1ccc(F)cc1)c1cc(Br)ccc1O,-8,0,0,0
CC1(C)CC(=O)C=C(N2CCNCC2)C1,2,-4,3,-2
Cc1cc(C)n2nc(SCC(=O)NC(=O)c3ccccc3)nc2n1,4,-5,9,-8
O=C(C1CCN(S(=O)(=O)c2cccc3nsnc23)CC1)N1CCn2c1nc1ccccc12,-2,1,0,-1
CCOC(=O)C1=C(C)NC(C)=C(C(=O)OCC)C1C(=O)OCC(=O)N(C)C1CCS(=O)(=O)C1 (stereo not given),20*,5,-1,4
CS(=O)(=O)C1=NSC2=NC(=O)/C(=C\c3ccc(OC(=O)c4ccco4)cc3)C(=N)N21,0,-2,35*,-3
CCCCn1c(N)c(N(CC(C)C)C(=O)c2c(CC)noc2C)c(=O)[nH]c1=O,0,-3,-5,-8
